Among all 360,000 compounds or so, about 9,100 (2.5%) were called active. Another 4% or so got no clear call; they are omitted. Cut-off read from the data, not from the text of the source: active = max response below about -50%; inconclusive = no clear call, values can overlap the other calls; inactive = above that. What follows is part of a selection rich in actives, with near analogues and random picks from the rest.
target: D(3) dopamine receptor (Homo sapiens) (UniProt P35462); assay: qHTS of D3 Dopamine Receptor Antagonist: qHTS; conditions: D3R cells, DiscoveRx beta-arrestin luminescence, antagonist mode; hits give low values
Sequence (P35462 whole entry, looked up): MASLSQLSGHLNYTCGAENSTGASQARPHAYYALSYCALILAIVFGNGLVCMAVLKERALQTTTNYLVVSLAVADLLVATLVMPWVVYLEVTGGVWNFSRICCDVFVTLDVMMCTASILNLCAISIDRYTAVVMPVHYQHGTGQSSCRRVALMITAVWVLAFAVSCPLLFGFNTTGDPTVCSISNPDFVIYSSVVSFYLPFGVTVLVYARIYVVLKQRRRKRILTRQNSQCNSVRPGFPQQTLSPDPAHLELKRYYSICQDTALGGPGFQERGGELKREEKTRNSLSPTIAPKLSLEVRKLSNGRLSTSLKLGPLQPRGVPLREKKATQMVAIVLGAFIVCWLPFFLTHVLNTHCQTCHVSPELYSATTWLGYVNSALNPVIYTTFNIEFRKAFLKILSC
In short: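 Cells expressing the human receptor were seeded at 1500 cells/well, incubated overnight at 37 degrees C in 5% CO2, then exposed to library compounds with dopamine controls for 90 minutes at 37 degrees C before luminescent detection.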
% is set by controls: 0 for no effect and ±100 for the full control effect.

| SMILES | max response, negative = inhibition |
| --- | --- |
| COc1ccccc1CN1CCN(C(c2ccccc2)c2ccccc2)CC1 | -95.1% (active) |
| CCOC(=O)C1(C)CCCN(C(=O)c2cccc(Cl)c2)C1 (configuration not stated) | -16.8% (inactive) |
| COc1cccc(OC)c1C(=O)N1CCN(Cc2ccccc2F)CC1 | -6.64% (inactive) |
| CCOC(=O)C1(C)CCCN(C(=O)c2ccc(F)c(Cl)c2)C1 (configuration not stated) | 104% (inactive) |
| C=CCC[C@@H](CCCCC)OC(=O)/C=C/[C@@H](O)[C@H](O)C[C@H](O)CC=C | 5.67% (inactive) |
| C[C@H]1CN([C@@H](C)CO)C(=O)CCCn2nncc2CO[C@@H]1CN(C)S(=O)(=O)c1cccc(C#N)c1 | 12.3% (inactive) |
| COc1ccc(Nc2cc(=O)oc3ccccc23)cc1 | -15.7% (inactive) |
| COc1ccc(N2CCN(C(=O)CNC(=O)c3ccc(Br)o3)CC2)cc1 | 4.35% (inactive) |
| CCCNC(=O)C1(C)CCN1C(=O)Cc1ccc(-c2ccccc2)cc1 (configuration not stated) | -20.6% (inactive) |
| CCC(C(=O)NCc1ccccc1)n1c(Cc2cc(F)cc(F)c2)nc2ccccc21 (configuration not stated) | 1.57% (inactive) |
| COc1ccc(OCC(=O)NNC(=O)C2CCC2)cc1 | -0.824% (inactive) |
| CC1(C)OC(=O)C2=C(CC(c3ccccc3)OC2CCc2ccccc2)O1 (configuration not stated) | -29.7% (inactive) |
| N#Cc1nc(N)nc(N(c2ccccc2)c2ccccc2)n1 | -74% (active) |
| CCc1nc2ccc(C(=O)N3CCN(S(=O)(=O)CC)CC3)cn2c1N(C=O)CCC(C)C | -18.9% (inactive) |
| CC1(C(=O)Nc2ccc3c(c2)OCCO3)CSCC(=O)N1CCOc1ccccc1 (configuration not stated) | -1.68% (inactive) |
| COc1ccccc1C(c1nnnn1C(C)(C)C)N1CCN(Cc2ccccc2)CC1 (configuration not stated) | -90.6% (active) |
| CC(Oc1ccccc1[N+](=O)[O-])C(=O)N/N=C/c1ccoc1 (configuration not stated) | -27.6% (inactive) |
| COc1cccc(CC2(CO)CCCN(CC3=Cc4cc(OC)ccc4OC3)C2)c1 (configuration not stated) | -6.63% (inactive) |
| Cc1ccccc1CN1C(=O)CSCC1(C)C(=O)Nc1c(C)cccc1C (configuration not stated) | 4.29% (inactive) |

| SMILES | max response, negative = inhibition |
| --- | --- |
| O=c1[nH]c(CSc2ncc(-c3ccc(F)cc3)n2Cc2ccco2)nc2ccccc12 | 11.8% (inactive) |
| COc1ccc2[nH]c3c(c2c1)CCN1C(=O)C(CC(=O)NCCCN(C)C)C[C@H](C(=O)N2CCOCC2)[C@@]31CCC1CCCC1 (some centres not stated) | 37% (inactive) |
| CC1CCCCN1S(=O)(=O)c1ccc(S(=O)(=O)N(CC(=O)Nc2ccccc2)Cc2cccs2)cc1 (configuration not stated) | 28.7% (inactive) |
| Cc1ccc(OCCCC(=O)N2CCOCC2)c(C)c1 | 4.43% (inactive) |
| COc1ccc(-c2cc(C(=O)NCCCN3CCOCC3)no2)cc1 | 1.86% (inactive) |
| CCCCOCCCNC(=O)c1ccccc1OCC | -16.2% (inactive) |
| COc1ccc(C(O)c2nc(-c3ccc4c(c3)OCO4)cs2)cc1 (configuration not stated) | 4.32% (inactive) |
| CCC(=O)c1ccc(OCC(O)CN2CC(C)OC(C)C2)cc1 (configuration not stated) | -54.2% (active) |
| CCOCC(=O)Nc1ncc(S(=O)(=O)c2ccc([N+](=O)[O-])cc2)s1 | 8.75% (inactive) |
| CN(C)CCNC(=O)Nc1cccc(Cl)c1Cl | -70.3% (active) |
| Nc1cccc(-c2cncc(N3CCN(Cc4ccccn4)CC3)n2)c1 | -4.86% (inactive) |
| CC(C)(C)OC(=O)N1CCN(C(=O)c2[nH]c(C(F)(F)F)nc2-c2ccccc2)CC1 | 11.8% (inactive) |
| CCN1C(=S)N[C@@H](CCc2ccccc2)[C@H](C(=O)OC)[C@H]1C | -63% (active) |
| O=C(NCCS(=O)(=O)N1CCN(c2ccccc2)CC1)c1cc(=O)c2ccccc2o1 | 9.87% (inactive) |
| O=C(CSC1=Nc2ccccc2C2=NC(c3ccccc3)C(=O)N12)NCC1CCCO1 (configuration not stated) | -66.9% (active) |
| O=C(Nc1ccccc1)N1CCN(Cc2ccccc2)CC1 | -70.6% (active) |
| COC(=O)C[C@H]1C[C@@H]2c3cc(N(C)C)ccc3O[C@@H]2[C@H](CO)O1 | 17% (inactive) |
| CCNC(=O)C1CCCN(C(=O)c2cc(F)ccc2C)CC1 (configuration not stated) | 15.3% (inactive) |
| O[C@H]1C[C@H](c2ccc(Cl)cc2)N(Cc2cccs2)C[C@@H]1n1cc(C2CC2)nn1 | -1.65% (inactive) |

| SMILES | max response, negative = inhibition |
| --- | --- |
| Cc1cc2oc(=O)cc(CN(C)Cc3ccccc3)c2cc1Cl | 9.91% (inactive) |
| CC(=O)Nc1c(-c2ccc(C)cc2)nc2ccc(Cl)cn12 | -4.26% (inactive) |
| COC(=O)C(Cc1c[nH]c2ccccc12)NC(=O)CCNC(=O)c1ccco1 (configuration not stated) | 40% (inactive) |
| CC1(C)CC(=O)C2=C(C1)N=C1SCCC(=O)N1C2c1ccc(C(F)(F)F)cc1 (configuration not stated) | -94.4% (active) |
| COCC(C)NCc1cc(Br)ccc1OC (configuration not stated) | 13.9% (inactive) |
| Cc1ccc(N(C(=O)Cc2cccs2)C2C=CS(=O)(=O)C2)cc1Cl (configuration not stated) | 9.44% (inactive) |
| N#Cc1cccc(NC(=O)CN2CCCCCC2)c1 | -64.8% (active) |
| C[C@@H]1CN([C@H](C)CO)S(=O)(=O)c2ccc(C#CC3CCCCC3)cc2O[C@H]1CN(C)C(=O)Cc1ccncc1 | -18.9% (inactive) |
| Cc1ccc(OCCNC(=O)CN2C(=O)NC3(CCCC3)C2=O)cc1 | -22.9% (inactive) |
| CCCCC[C@H](C)N1C[C@@H](COCc2ccccc2)Oc2cc(N3CC[C@@H](N(C)C)C3)ccc2S1(=O)=O | 18.9% (inactive) |
| O=C(NNC(=O)c1ccccc1O)c1ccccc1O | 5.67% (inactive) |
| CC1(C(=O)NS(=O)(=O)Cc2cccc(Cl)c2)CCN1C(=O)Cc1ccccc1 (configuration not stated) | -2.25% (inactive) |
| CCN1CCN(C(=O)c2cc3cc4ccc(OC)cc4nc3s2)CC1 | -89.5% (active) |
| COc1ccc(-c2cc(NC=O)c3ncc(-c4cccc(C(=O)N(C)C)c4)n3c2)c(OC)c1 | -2.96% (inactive) |
| CC(C)c1cc(C(=O)N/N=C/c2ccoc2)c(O)c(C(C)C)c1 | -60.7% (active) |
| CCOC(=O)N1CCN(CCC(=O)Nc2ccccc2)CC1 | -15.4% (inactive) |
| CCn1c(O)c(N=NC(=O)c2cccc(S(=O)(=O)N3CCCCC3)c2)c2ccccc21 | 6.1% (inactive) |
| CCN1C(=O)[C@H]2[C@@H](c3ccc(C(F)(F)F)cc3)N[C@]3(CCCN(Cc4ccc(Br)cc4)C3=O)[C@H]2C1=O | 2.39% (inactive) |
| CCNC(=O)c1cc2c(c(-c3cccc(-c4cncnc4)c3)n1)[C@H](CCO)N(C(C)=O)C2 | -53.7% (active) |

Reference: PubChem BioAssay AID652054 (National Center for Advancing Translational Sciences (NCATS), 2013)
